Consider four compounds from PubChem BioAssay.

Results filed as inconclusive are left out. Activity calls are given as the source filed them.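 Rule for the calls, unless noted: active = percent response above a set limit, the screen-wide mean plus 3 SD (cut at about 130% in these data); inactive = the rest.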

Test [1] in a line: rapamycin-like changes in RPL19A-GFP expression – cell-based, S. cerevisiae, multiplex flow cytometry, primary screen (AID 1862; in the data active = percent of DMSO control GFP below about 86%;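 note: lower values mimic rapamycin by blocking the RPL19A rise seen in DMSO cells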). The settings on record: S. cerevisiae RPL19A-GFP strain, flow cytometry fluorescence, 3 h; at 10 µM; stronger effect = lower value. (In general: Flow cytometry measures light scatter and fluorescence of single cells or particles in a stream.)
The nature of test [2]: TOR pathway GLN3 branch reporter MEP2-GFP changes – S. cerevisiae, multiplex flow cytometry, primary screen (AID 1867;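 active = GFP response, as percent of the DMSO control, above the screen-wide mean plus 3 SD, about 139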;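 note: median GFP channel fluorescence of barcode-gated MEP2-GFP cells measured by flow cytometry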). The settings on record: S. cerevisiae MEP2-GFP strain, 3 h, at 10 µM, stronger effect = higher value, 100% means same as DMSO wells.
Test [3] in a line: TOR pathway RTG branch CIT2 reporter changes – S. cerevisiae, GFP fusion, multiplex flow cytometry, primary screen (AID 1870).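 Note: barcoded CIT2-GFP strain pooled with four other GFP strains with rapamycin as positive control; median GFP fluorescence per well over plate mean of DMSO wells so 100% = DMSO.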 The settings on record: S. cerevisiae CIT2-GFP expression, 3 h, at 10 µM, stronger effect = higher value.
The nature of test [4]: TOR pathway LAP4-GFP level changes – S. cerevisiae, multiplex flow cytometry, primary screen (AID 1873;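 active = GFP signal, as percent of the solvent control, above the screen mean plus 3 SD, about 149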). As to conditions: S. cerevisiae LAP4-GFP expression, 3 h, at 10 µM, stronger effect = higher value.
A short description of test [5]: yeast AGP1-GFP level changes, GLN3 branch – cell-based, multiplex flow cytometry, S. cerevisiae, primary screen (AID 1887;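 active = GFP signal above the screen-wide mean plus 3 SD, that is over about 124.5% of the solvent control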;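 note: AGP1-GFP fusion strain of S. cerevisiae within a five-strain barcoded multiplex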). As to conditions: 3 h, at 10 µM, stronger effect = higher value.
Test [6] is described as follows: reduced mouse 2C T cell binding to pMHC/ICAM-1 vesicles – MLPCN validation set, flow cytometry, LFA-1/ICAM-1 modulator project, pilot screen (AID 2523;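 active = response below a set limit, under 55% cells CD8-positive and vesicle-bound, and CD8 cells' 90th-percentile brightness under 279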;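 for vesicle binding response: mean PE anti-B7-1 fluorescence of CD8+ cells relative to row control; 100% = QL9-loaded vesicles with DMSO vehicle in the same plate row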). The settings on record: 2C mouse CD8+ T cells, at 7 µM, stronger effect = lower value; double positive events: measured here: CD8+/vesicle+ event percentage.
The target of test [7] is Integrin beta-1 (Homo sapiens) + Integrin alpha-4 (Homo sapiens) (UniProt P13612+P05556). Put plainly: alpha4beta1 integrin LIBS antibody binding reduction – U937 cells, HUTS-21 mAb, flow cytometry, validation set, VLA-4 allosteric modulator project, pilot screen (AID 2674;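 active = inhibition above 50%, about 3 SD of the validation set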;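 note: antibody binding induced by the VLA-4 ligand LDV present at three times its Kd; 0% = LDV ligand with antibody and no compound and 100% = antibody without LDV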). The settings on record: HUTS-21 LIBS mAb binding, at 6.7 µM, stronger effect = higher value, binding induced by LDV ligand.

Test [8] can be described thus: calorie-restriction mimetic ROS inhibitors, yeast – validation compound set, pilot screen (AID 2706;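 active = superoxide response below 65% of plate, a cut near 3 SD across the whole screen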;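 note: yeast exposed to compound for one week at 30 degrees C before staining; 100% = mean of all compound wells on the same plate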). As to conditions: S. cerevisiae aging, superoxide DHE fluorescence; at 10 µM; stronger effect = lower value.
Test [9] has as its target Beta-adrenergic receptor kinase 1 (Homo sapiens) (UniProt P25098). The experiment in a line: GRK2 binders displacing RNA aptamer, biochemical, validation, human GRK2, bead flow cytometry (AID 488806;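 active = aptamer binding inhibition above 30%, about 3 SD of noise from non-fluorescent compounds; inactive = inhibition at or below 30%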). As to conditions: bead-bound GRK2, FAM-aptamer displacement, at 10 µM, stronger effect = higher value.
Test [10] has as its target Beta-2 adrenergic receptor (Homo sapiens) (UniProt P07550). Put plainly: agonist-induced loss of surface beta2AR – cell-based, FAP fluorogen, flow cytometry, validation set, pilot screen (AID 504459;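 active = percent response above 42, roughly 3 SD of non-fluorescent test compounds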;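 note: agonist-driven loss of surface beta2AR via internalization measured by FAP dye flow cytometry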). As to conditions: Am2.2-beta2AR cells, at 10 µM, stronger effect = higher value.
In test [11] the target is AP-2 complex subunit beta (Homo sapiens) (UniProt P63010). Put plainly: beta-arrestin/AP2 interaction blockers – biochemical, validation set, GST-AP2 beads, flow cytometry, pilot screen (AID 504541;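 active = inhibition above 54%, about 3 SD of non-fluorescent compounds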;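 note: AP2 carries R879A mutation and is captured from E. coli lysate; bead-bound FITC arrestin peptide fluorescence measuring arrestin peptide binding to AP2; 0% = DMSO wells and 100% = excess unlabeled arrestin peptide control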). The settings on record: FITC arrestin peptide, at 10 µM, stronger effect = higher value, AP2 beta2 appendage fragment, R879A mutant.
Test [12] in a line: cytosolic pH regulators acting via V-ATPase – S. cerevisiae, pHLuorin, HTS validation (AID 504600; in the data active = response above about 15%;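 note: plate controls were DMSO for no effect and reference compound for full effect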). The settings on record: V-ATPase proton transport, at 10 µM, stronger effect = higher value.
Test [13] deals with anti-desmoglein-3 scFv antibody binding to human DSG3. The experiment in a line: blockers of pathogenic pemphigus antibody–desmoglein-3 binding – biochemical, validation compound set, bead-based, flow cytometry, pilot screen (AID 588368;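 active = binding below the plate cutoff, the plate median minus 3 SD, with a reading above zero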;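 note: signal is the median channel fluorescence of bead-bound GFP antibody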). The settings on record: Protein G beads, DSG3-Fc, scFv-GFP binding, at 10 µM, stronger effect = lower value.
Test [14] in a line: Nile Red efflux blockade in pump-expressing yeast – validation compound set, multiplex, phenotypic, pilot screen (AID 588506;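 active = efflux inhibition above 0.42, the validation set average plus 4 SD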;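 note: Nile Red retained in cells so higher fluorescence means more efflux inhibition; 0 = negative control wells and 1 = enniatin B 25 µM full block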). As to conditions: S. cerevisiae pump-expressing triplex, Nile Red efflux flow cytometry; at 10 µM; stronger effect = higher value; the pumps come from Candida albicans.
Test [15] deals with ATP-binding cassette sub-family B member 6 (Homo sapiens) (UniProt Q9NP58). Put plainly: blockers of ABCB6-driven porphyrin uptake – K562-ABCB6 cells, flow cytometry, validation set, pilot screen (AID 588550;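 active = inhibition above the screen-wide mean plus 3 SD, about 51%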;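 note: 0% = DMSO wells and 100% = benzethonium chloride 70 µM positive control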). The settings on record: K562-ABCB6 porphyrin accumulation, 1 h, at 10 µM, stronger effect = higher value.
A short description of test [16]: AML differentiation inducers, ER-HoxA9 marrow cells – cell-based, GFP/MAC1 double positive, flow cytometry, validation set, primary screen (AID 588685;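 active = differentiation response of at least 50%, scaled between solvent and reference control, from cells with both markers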;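 note: compound exposure lasts four days before antibody staining and flow analysis; 0% = DMSO wells and 100% = 5 µM fulvestrant positive control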). The settings on record: stronger effect = higher value, normalized: vehicle 0, fulvestrant 100.

Sequence of Beta-adrenergic receptor kinase 1 (Homo sapiens) (P25098 whole entry, looked up): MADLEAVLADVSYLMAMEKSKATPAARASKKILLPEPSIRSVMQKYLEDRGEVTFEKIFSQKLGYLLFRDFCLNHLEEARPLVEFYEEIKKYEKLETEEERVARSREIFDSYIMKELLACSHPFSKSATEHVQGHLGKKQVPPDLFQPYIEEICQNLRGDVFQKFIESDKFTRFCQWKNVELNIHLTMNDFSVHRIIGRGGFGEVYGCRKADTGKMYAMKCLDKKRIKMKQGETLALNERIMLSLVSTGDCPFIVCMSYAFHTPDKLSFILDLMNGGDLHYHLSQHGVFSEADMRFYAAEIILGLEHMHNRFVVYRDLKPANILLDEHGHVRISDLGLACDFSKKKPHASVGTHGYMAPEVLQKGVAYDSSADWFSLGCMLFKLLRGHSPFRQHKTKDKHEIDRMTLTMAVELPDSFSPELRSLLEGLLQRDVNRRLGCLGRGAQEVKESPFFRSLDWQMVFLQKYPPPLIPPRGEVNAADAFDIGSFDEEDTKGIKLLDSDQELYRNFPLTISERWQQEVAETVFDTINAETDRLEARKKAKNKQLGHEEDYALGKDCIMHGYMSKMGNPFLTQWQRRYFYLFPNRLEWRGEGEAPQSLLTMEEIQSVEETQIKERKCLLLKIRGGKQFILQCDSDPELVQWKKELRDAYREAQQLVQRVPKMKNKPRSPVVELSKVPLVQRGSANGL
Sequence of AP-2 complex subunit beta (Homo sapiens) (P63010 whole entry, looked up, the tested form may be a part, one chain of several): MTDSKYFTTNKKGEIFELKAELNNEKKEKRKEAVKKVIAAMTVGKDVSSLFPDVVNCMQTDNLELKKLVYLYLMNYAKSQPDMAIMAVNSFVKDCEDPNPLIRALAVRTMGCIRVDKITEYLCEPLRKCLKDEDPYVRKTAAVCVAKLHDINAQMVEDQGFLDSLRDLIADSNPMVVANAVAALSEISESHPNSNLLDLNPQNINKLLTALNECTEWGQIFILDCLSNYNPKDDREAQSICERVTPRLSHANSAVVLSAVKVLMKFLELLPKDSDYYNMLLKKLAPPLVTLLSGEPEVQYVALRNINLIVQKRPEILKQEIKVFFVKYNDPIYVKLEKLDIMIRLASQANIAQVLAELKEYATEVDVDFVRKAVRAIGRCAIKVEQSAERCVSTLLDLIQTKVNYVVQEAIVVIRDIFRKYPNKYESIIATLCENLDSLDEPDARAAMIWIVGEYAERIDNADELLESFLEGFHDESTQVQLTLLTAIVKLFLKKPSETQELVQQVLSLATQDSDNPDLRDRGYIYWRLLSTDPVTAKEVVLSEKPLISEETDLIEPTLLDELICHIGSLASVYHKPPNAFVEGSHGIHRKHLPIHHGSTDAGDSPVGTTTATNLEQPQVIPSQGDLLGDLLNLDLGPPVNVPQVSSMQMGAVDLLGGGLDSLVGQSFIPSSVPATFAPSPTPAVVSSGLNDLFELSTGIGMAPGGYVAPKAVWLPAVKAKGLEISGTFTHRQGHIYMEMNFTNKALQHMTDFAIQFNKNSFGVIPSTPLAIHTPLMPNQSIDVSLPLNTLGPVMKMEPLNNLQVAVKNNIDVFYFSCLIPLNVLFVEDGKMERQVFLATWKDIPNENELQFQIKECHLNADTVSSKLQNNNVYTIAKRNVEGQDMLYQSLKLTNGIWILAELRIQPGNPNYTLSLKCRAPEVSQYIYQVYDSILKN
Sequence of Beta-2 adrenergic receptor (Homo sapiens) (P07550 whole entry, looked up): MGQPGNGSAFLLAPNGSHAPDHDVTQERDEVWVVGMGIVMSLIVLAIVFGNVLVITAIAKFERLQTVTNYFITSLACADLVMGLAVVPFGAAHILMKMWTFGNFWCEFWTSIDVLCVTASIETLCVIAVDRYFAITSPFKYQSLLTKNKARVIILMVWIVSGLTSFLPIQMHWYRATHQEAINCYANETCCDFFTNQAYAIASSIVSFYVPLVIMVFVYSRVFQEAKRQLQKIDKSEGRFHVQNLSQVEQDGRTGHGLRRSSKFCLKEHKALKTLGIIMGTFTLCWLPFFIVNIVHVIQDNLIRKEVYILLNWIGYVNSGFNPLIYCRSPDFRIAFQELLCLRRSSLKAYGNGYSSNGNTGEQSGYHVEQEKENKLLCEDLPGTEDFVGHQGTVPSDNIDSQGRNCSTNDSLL
Sequence of ATP-binding cassette sub-family B member 6 (Homo sapiens) (Q9NP58 whole entry, looked up): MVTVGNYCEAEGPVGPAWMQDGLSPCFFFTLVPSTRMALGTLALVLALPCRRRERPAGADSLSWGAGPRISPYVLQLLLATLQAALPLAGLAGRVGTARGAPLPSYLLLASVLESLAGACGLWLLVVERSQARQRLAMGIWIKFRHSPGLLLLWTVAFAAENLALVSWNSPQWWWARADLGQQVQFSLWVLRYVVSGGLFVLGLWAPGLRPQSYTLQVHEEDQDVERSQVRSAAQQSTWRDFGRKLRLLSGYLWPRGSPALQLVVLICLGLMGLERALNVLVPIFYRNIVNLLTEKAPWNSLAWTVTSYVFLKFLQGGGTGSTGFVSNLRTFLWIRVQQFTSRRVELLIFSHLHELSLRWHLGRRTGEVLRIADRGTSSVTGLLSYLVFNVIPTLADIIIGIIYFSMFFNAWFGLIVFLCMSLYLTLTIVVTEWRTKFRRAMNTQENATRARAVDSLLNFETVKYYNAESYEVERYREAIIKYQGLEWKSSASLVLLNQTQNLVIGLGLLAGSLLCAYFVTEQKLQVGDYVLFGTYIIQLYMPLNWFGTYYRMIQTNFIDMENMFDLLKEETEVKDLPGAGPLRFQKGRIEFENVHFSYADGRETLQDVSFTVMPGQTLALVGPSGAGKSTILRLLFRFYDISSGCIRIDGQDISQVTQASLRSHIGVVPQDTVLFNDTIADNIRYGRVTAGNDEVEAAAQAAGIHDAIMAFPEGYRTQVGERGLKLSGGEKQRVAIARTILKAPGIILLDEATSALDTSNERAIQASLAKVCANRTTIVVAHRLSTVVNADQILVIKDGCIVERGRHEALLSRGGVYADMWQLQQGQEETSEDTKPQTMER
Sequence of Integrin beta-1 (Homo sapiens) + Integrin alpha-4 (Homo sapiens) (P05556 whole entry, looked up): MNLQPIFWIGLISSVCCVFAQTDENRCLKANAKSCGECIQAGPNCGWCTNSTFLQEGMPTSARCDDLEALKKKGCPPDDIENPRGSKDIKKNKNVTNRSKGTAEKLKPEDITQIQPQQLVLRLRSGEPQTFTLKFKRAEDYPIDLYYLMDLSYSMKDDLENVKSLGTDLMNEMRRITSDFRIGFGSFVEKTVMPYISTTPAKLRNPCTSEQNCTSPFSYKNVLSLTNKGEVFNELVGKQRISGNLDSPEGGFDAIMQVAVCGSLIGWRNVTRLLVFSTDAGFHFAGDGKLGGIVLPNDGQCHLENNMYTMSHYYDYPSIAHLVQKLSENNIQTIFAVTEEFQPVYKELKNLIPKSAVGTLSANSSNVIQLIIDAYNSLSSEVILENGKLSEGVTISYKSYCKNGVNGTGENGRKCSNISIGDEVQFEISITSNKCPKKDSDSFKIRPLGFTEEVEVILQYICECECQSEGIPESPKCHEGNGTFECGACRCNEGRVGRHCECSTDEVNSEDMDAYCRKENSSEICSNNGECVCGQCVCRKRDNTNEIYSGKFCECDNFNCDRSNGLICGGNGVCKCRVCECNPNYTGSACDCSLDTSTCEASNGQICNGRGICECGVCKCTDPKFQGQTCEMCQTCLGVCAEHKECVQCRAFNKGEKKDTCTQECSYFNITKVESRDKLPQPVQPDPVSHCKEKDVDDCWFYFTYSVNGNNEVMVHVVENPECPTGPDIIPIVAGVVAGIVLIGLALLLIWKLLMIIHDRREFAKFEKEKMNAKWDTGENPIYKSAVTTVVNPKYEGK
Sequence of Integrin beta-1 (Homo sapiens) + Integrin alpha-4 (Homo sapiens) (P13612 whole entry, looked up): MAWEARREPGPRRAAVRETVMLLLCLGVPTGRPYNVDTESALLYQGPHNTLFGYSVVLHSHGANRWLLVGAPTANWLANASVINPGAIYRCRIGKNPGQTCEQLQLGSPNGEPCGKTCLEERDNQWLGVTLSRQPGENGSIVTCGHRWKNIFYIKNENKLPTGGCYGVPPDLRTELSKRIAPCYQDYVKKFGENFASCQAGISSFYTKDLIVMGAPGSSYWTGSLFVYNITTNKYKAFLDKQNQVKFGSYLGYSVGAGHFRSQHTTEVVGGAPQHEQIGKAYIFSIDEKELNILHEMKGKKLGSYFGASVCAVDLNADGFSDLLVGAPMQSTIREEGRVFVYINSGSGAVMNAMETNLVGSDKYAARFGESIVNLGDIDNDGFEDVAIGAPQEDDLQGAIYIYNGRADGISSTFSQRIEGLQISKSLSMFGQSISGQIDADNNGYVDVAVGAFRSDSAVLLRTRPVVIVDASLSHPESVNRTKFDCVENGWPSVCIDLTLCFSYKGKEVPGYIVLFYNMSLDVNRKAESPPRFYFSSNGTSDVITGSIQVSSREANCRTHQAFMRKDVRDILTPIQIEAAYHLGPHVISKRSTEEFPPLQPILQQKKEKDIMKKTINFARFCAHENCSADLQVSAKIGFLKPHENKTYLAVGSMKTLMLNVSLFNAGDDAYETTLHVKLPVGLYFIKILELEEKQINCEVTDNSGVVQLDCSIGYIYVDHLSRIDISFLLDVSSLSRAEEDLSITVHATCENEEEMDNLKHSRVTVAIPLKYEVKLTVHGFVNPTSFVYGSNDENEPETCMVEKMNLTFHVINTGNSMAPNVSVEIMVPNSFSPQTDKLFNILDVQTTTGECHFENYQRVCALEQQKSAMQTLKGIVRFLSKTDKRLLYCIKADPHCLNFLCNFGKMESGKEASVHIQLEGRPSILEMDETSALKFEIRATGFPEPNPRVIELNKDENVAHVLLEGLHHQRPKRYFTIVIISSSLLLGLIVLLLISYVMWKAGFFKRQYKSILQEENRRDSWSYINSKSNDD

Consider `CC(C)N1C(=O)/C(=C\c2nc3ccccc3c(=O)[nH]2)c2ccccc21`, for which the percent of DMSO control GFP in test [1] was 103% (inactive). The GFP response vs DMSO in [2] is 106% (inactive); in test [4] it was 128% (inactive). In [3], the percent response of DMSO control is 103% (inactive). Besides, in test [5], the GFP response, % of DMSO was 93.8% (inactive). For the same compound, the double positive events in [6] turned out to be 60.8%. Further, the vesicle binding response in test [6] was 157% (inactive). The values for the inhibition in test [7], in test [11] and in test [15] were -7.25% (inactive), -10.5% (inactive) and 6% (inactive), respectively. Also, the superoxide response (% of plate) in [8] is 125% (inactive). In addition, in test [9], the aptamer binding inhibition was 6% (inactive). Besides, the response in [10] is 32.8% (inactive); in test [12], -1.63% (inactive). For the same compound, the binding (% of control) in test [13] is 101% (inactive). Moreover, the efflux inhibition (fraction of control) in [14] is -0.1 (inactive). Further, the differentiation response in test [16] is -21.6% (inactive).
As to `CCCCC(=O)O[C@H]1CC[C@H]2[C@@H]3CCc4cc(O)ccc4[C@H]3CC[C@]12C`, the percent of DMSO control GFP in test [1] was 100% (inactive). Further, the GFP response vs DMSO in [2] was 105% (inactive); in test [4], 125% (inactive). For the same compound, in test [3], the percent response of DMSO control was 109% (inactive). For the same compound, the GFP response, % of DMSO in test [5] was 116% (inactive). Moreover, the double positive events in [6] worked out at 62.5%. For the same compound, the vesicle binding response in test [6] was 210% (inactive). Also, the inhibition (usually the change of the read-out against control, counted positive when it falls) in test [7] is 29.5% (inactive); in test [11] it was 30.7% (inactive); in test [15], -1% (inactive). Besides, in test [8], the superoxide response (% of plate) was 93.8% (inactive). Besides, in [9], the aptamer binding inhibition is -4% (inactive). Moreover, the response in test [10] is 52.1% (active); in test [12], -0.48% (inactive). Besides, in test [13], the binding (% of control) is 106% (inactive). Besides, in test [14], the efflux inhibition (fraction of control) is -0.17 (inactive). Also, in test [16], the differentiation response is -6.96% (inactive).
For `c1ccc(Cn2nnc3cnccc32)cc1`, the percent of DMSO control GFP in test [1] was 104% (inactive). For the same compound, the results for the GFP response vs DMSO in [2] and in test [4] were 101% (inactive) and 106% (inactive), respectively. Moreover, the percent response of DMSO control in [3] was 104% (inactive). Also, the GFP response, % of DMSO in test [5] was 107% (inactive). Further, the double positive events in test [6] turned out to be 57.9%. In addition, in test [6], the vesicle binding response was 67.8% (inactive). Moreover, the inhibition in [7] was 4.27% (inactive); in test [11], -12.1% (inactive); in test [15] it was 9% (inactive). Also, in test [8], the superoxide response (% of plate) is 113% (inactive). Further, the aptamer binding inhibition in test [9] is 2% (inactive). Moreover, the response in test [10] was 0.22% (inactive); in [12], 0.84% (inactive). For the same compound, the binding (% of control) in test [13] is 102% (inactive). Further, in [14], the efflux inhibition (fraction of control) is 0.33 (inactive). Further, the differentiation response in test [16] is -10.4% (inactive).
In the case of `CC(CN1c2ccccc2Sc2ccccc21)N(C)C` (stereo not drawn), the percent of DMSO control GFP in test [1] was 92.4% (inactive). The GFP response vs DMSO in test [2] was 117% (inactive); in test [4], 78.1% (inactive). Also, the percent response of DMSO control in test [3] is 111% (inactive). The GFP response, % of DMSO in test [5] is 94.9% (inactive). In test [6], the double positive events amounted to 74.2%. In test [6], the vesicle binding response was 363% (inactive). Moreover, the inhibition was -2.27% (inactive) in [7], 1.26% (inactive) in [11] and 10% (inactive) in [15]. Further, the superoxide response (% of plate) in test [8] was 84.2% (inactive). For the same compound, the aptamer binding inhibition in test [9] is -3% (inactive). The response in [10] is -2.04% (inactive); in test [12], -2.78% (inactive). Besides, in test [13], the binding (% of control) was 97.2% (inactive). The efflux inhibition (fraction of control) in [14] was -0.53 (inactive). For the same compound, the differentiation response in test [16] was -1.64% (inactive).
